From PubChem BioAssay (Tox21)
Results filed as inconclusive are left out. Active and inactive are the calls of the source. Unless noted, calls come from the whole dose curve; as a rule, active = well fitted curve in the direction sought with a large enough effect in the repeat runs; inconclusive = weak or mixed curves; inactive = no such curve, though single readings can be large; an effect the other way counts as inactive or inconclusive.

Tests used:
[1] = qHTS assay to identify small molecule agonists of the vitamin D receptor (VDR) signaling pathway - cell viability counter screen (AID 743224); note: series mostly up to about 63 µM; nearly all actives have a fitted effect of over 50% in size
How it was run: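 Compounds were pin-transferred onto VDR-bla cells plated 4 h earlier; following 16 h incubation at 37C, cell viability was quantified by CellTiter-Glo luminescence after 30 min at room temperature.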

[2] = qHTS assay to identify small molecule antagonists of the vitamin D receptor (VDR) signaling pathway - cell viability counter screen (AID 743225); note: nearly all actives have a fitted effect of over 50% in size
How it was run: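 Luminescent cell viability (CellTiter-Glo) in VDR-bla HEK 293T cells after 16 h compound exposure at 37C in the presence of 3 nM final 1-alpha,25-dihydroxy vitamin D3.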

[3] = qHTS assay to identify small molecule agonists of the NFkB signaling pathway (AID 1159509; active = well fitted curve in the direction sought with a large enough effect in the signal ratio in the repeat runs, not every such curve was filed as active; the % refers to the signal ratio; note: series mostly up to about 61 µM)
How it was run: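 Beta-lactamase reporter assay run in quantitative high-throughput format on an NF-kB-responsive ME-180 line, with 5 hr compound treatment and a FRET-based blue/green fluorescence readout.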

[4] = qHTS assay to identify small molecule agonists of the NFkB signaling pathway - cell viability counter screen (AID 1159515; calls by dose curve; note: series mostly up to about 61 µM; nearly all actives have a fitted effect of over 55% in size)
How it was run: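 Parallel cytotoxicity counter screen in ME-180 cells carrying an NFkB-response-element beta-lactamase reporter, 2,000 cells/well. Compound exposure lasted 5 hr at 37 C, 5% CO2. Cell viability was quantified by CellTiter-Glo luminescence.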

[5] = qHTS assay to identify small molecule agonists of the endoplasmic reticulum stress response signaling pathway - cell viability counter screen (AID 1159517; calls by dose curve;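 note: HeLa cells carrying an ER stress response element beta-lactamase reporter; series mostly up to about 61 µM; nearly all actives have a fitted effect of over 50% in size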)
How it was run: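 After overnight attachment, ESRE-bla HeLa cells were treated with Tox21 library compounds for 5 hr. CellTiter-Glo luminescence, read 30 min post-addition at room temperature, reported viability.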

[6] = qHTS assay to identify small molecule antagonists of the retinoid-related orphan receptor gamma (ROR-gamma) signaling pathway - cell viability counter screen (AID 1159520); note: nearly all actives have a fitted effect of over 50% in size
How it was run: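 Cytotoxicity was read from cellular ATP (CellTiter-Glo luminescence) after 16 hr at 37 C with 1 uM doxycycline induction. The inducer was added 2 hr after compound transfer to Tet-on ROR gamma CHO cells.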

[7] = target: Nuclear receptor ROR-gamma (Homo sapiens) (UniProt P51449); assay: qHTS assay to identify small molecule antagonists of the retinoid-related orphan receptor gamma (ROR-gamma) signaling pathway (AID 1159521)
How it was run: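 CHO cells expressing RORγ under a TET-on promoter, luciferase under RORE control. Dox 1 uM final, 16 h; compounds added 2 h prior. Luminescence decrease measured.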

[8] = qHTS assay to identify small molecule agonists of the AP-1 signaling pathway - cell viability counter screen (AID 1159525; calls by dose curve; note: nearly all actives have a fitted effect of over 55% in size)
How it was run: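 Intracellular ATP by Cell Titer Glo luminescence (30 min, RT) in the same ME-180 AP-1-bla wells after the 5 h compound exposure at 37 °C. Normalised to tetra n-octyl ammonium bromide and DMSO controls.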

[9] = qHTS assay to identify small molecule agonists of the AP-1 signaling pathway (AID 1159526; calls by dose curve)
[10] = target: Retinoic acid receptor RXR-alpha (Homo sapiens) (UniProt P19793); assay: qHTS assay to identify small molecule agonists of the RXR signaling pathway (AID 1159527; calls by dose curve; note: nearly all actives have a fitted effect of over 35% in size)
How it was run: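 Beta-lactamase reporter assay, agonist format. Engineered HEK 293T line, charcoal-stripped FBS at 2%, overnight (16 hr) exposure, fluorescence at 460 and 530 nm after 405 nm excitation.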

[11] = qHTS assay to identify small molecule agonists of the RXR signaling pathway - cell viability counter screen (AID 1159529)
How it was run: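 Same-well viability check after the LiveBLAzer FRET read: CellTiter-Glo added, luminescence measured after 30 min at room temperature. Reporter HEK 293T cells had been treated with compounds for 16 hr following a 5 hr preincubation.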

[12] = qHTS assay to identify small molecule antagonists of the retinoid acid receptor (RAR) signaling pathway - cell viability counter screen (AID 1159551); note: nearly all actives have a fitted effect of over 35% in size
How it was run: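 ATP-based viability, C3RL4 cells, 6 h at 37 C with 1 uM final retinol co-added after compound; luminescence read 30 min post CellTiter-Glo, RT.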

[13] = qHTS assay to identify small molecule antagonists of the retinoic acid receptor (RAR) signaling pathway (AID 1159552; note: nearly all actives have a fitted effect of over 50% in size)
How it was run: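 Readout: luciferase luminescence, 30 min post-reagent at RT. Setup: C3RL4 RARE reporter cells, compounds plus retinol 1 uM final, 6 hr incubation at 37 C and 5% CO2.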

[14] = qHTS assay to identify small molecule agonists of the retinoic acid receptor (RAR) signaling pathway (AID 1159553)
How it was run: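 Quantitative high-throughput format: the Tox21 10K library was tested on C3RL4 RARE-luciferase cells for 6 hr at 37 C and 5% CO2, with luminescence measured after a 30 min room-temperature reagent step.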

[15] = qHTS assay to identify small molecule antagonists of the estrogen related receptor (ERR) signaling pathway - cell viability counter screen (AID 1224818);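 note: series mostly up to about 46 µM; viability measured after 17.5 h of compound exposure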
How it was run: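 Quantitative high-throughput viability counter screen in ERR cells. Compounds (DMSO) incubated 17.5 h at 37 C; read-out was CellTiter-Fluor fluorescence.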

[16] = qHTS assay to identify small molecule antagonists of the estrogen related receptor signaling pathway with the pleiotropic PPARgamma coactivator (PGC) cell viability counter screen (AID 1224822; note: series mostly up to about 46 µM)
How it was run: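 Cytotoxicity in the PGC/ERR cell line is assessed with CellTiter-Fluor, read as fluorescence intensity 30 min after reagent addition, following 17.5 h compound treatment at 37 C.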

[17] = qHTS assay to identify small molecule agonists of the endoplasmic reticulum stress response signaling pathway (AID 1159516; active = well fitted activation curve with a large enough effect in the signal ratio in the repeat runs, not every such curve was filed as active; the % refers to the signal ratio)
How it was run: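 Using a HeLa line with an ESRE-driven beta-lactamase gene, agonist activity was measured by FRET substrate fluorescence (460 and 530 nm emission) after cells were treated with compounds for 5 hr at 37 C and 5% CO2.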

[18] = qHTS assay to identify small molecule agonists of the estrogen related receptor (ERR) signaling pathway (AID 1224820)
How it was run: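 Following a 6 h settling period, 2,000 ERR cells per well receive DMSO-dissolved compounds by pin tool and incubate 18 h at 37 C; agonist activity is scored from One-Glo luminescence read 30 min post-addition.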

[19] = test system: estrogen-related receptor alpha (ERRalpha) with PGC-1alpha coactivator, human; assay: qHTS assay to identify small molecule antagonists of the estrogen related receptor signaling pathway with the pleiotropic PPARgamma coactivator (PGC) (AID 1224821; calls by dose curve)
How it was run: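 Screening used NTP's PGC/ERR cells, dosed via pin tool with compound in DMSO alongside positive and negative controls. After 18 h at 37 C, One-Glo reagent sat 30 min at room temperature before luminescence detection.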

Measured: Potency

Retinoic acid receptor RXR-alpha (Homo sapiens), sequence (P19793 whole entry, looked up): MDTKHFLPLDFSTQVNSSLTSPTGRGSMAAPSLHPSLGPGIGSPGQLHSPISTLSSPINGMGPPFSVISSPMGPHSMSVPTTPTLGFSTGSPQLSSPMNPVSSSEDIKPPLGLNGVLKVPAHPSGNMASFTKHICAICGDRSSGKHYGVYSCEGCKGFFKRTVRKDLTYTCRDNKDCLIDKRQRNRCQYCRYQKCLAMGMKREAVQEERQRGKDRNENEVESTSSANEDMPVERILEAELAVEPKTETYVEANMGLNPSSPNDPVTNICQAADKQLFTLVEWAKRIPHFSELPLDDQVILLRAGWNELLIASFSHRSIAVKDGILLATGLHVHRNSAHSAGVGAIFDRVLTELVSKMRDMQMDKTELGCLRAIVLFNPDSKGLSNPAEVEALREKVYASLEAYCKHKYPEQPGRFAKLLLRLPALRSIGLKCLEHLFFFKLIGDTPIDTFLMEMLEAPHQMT

COc1ccc(CCN(C)CCCC(C#N)(c2cc(OC)c(OC)c(OC)c2)C(C)C)cc1OC (stereo unspecified)
inactive: [1] | [2] | [3] | [4] | [5] | [6] | [7] | [8] | [9] | [10] | [11] | [12] | [13] | [14] | [15] | [16]

CC1(C)C(O)C(C)(C)C1O (stereo unspecified)
inactive: [1] | [2] | [3] | [4] | [17] | [5] | [6] | [7] | [8] | [9] | [10] | [11] | [12] | [14]

CCOC(=O)Nc1ccc(NCc2ccc(F)cc2)nc1N
inactive: [1] | [2] | [3] | [4] | [5] | [6] | [7] | [8] | [9] | [10] | [11] | [12] | [13] | [14] | [15] | [18] | [19] | [16]

O=C1CCCC(=O)C1
inactive: [1] | [2] | [3] | [4] | [5] | [6] | [7] | [8] | [9] | [10] | [11] | [12] | [13] | [14]

CCCCNC(=O)NCCCC
inactive: [1] | [3] | [4] | [5] | [6] | [7] | [8] | [9] | [10] | [11] | [12] | [13] | [14]

CC(C)NCCCC1(C(N)=O)c2ccccc2-c2ccccc21
inactive: [1] | [2] | [3] | [4] | [5] | [6] | [7] | [8] | [9] | [10] | [11] | [12] | [14]

CC(NC(CCc1ccccc1)C(=O)O)C(=O)N1C(=O)N(C)CC1C(=O)O (stereo unspecified)
inactive: [1] | [2] | [3] | [4] | [5] | [6] | [7] | [8] | [9] | [10] | [11] | [12] | [13] | [14]

FC(F)OC(Cl)C(F)(F)F (stereo unspecified)
inactive: [1] | [2] | [3] | [4] | [5] | [6] | [7] | [8] | [9] | [10] | [11] | [12] | [13] | [14]
